KB-V1 cytotox: KB-V1 MDR subline cytotoxicity | AID 1347076 | Potency, µM (titrated, usually from 46.1 µM), most hits filed as cytotoxic | 400,000 compounds, 3.4% hits | KB-V1 MDR cells viability, CellTiter-Glo, 72 h; further: on the % scale 0 is the no-effect control and ±100 the full control effect; nearly all actives have a fitted effect of over 60% in size
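KB-V1 MDR subline cells in DMEM (phenol-red free, 10% FBS) exposed to compounds in qHTS concentration series for 72 h at 37 degrees C. Viability read by CellTiter-Glo luminescence; concentration-effect curves fitted after normalization and correction.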
ATXN viability: viability counter-screen for ATXN expression inhibitors; S2 cells (HEK-293 line with an ATXN2-luciferase reporter) viability, CellTiter-Fluor protease fluorescence, 24 h; Potency, µM (doses to about 56.7 µM), usual class: cytotoxic; 400,000 compounds, 0.49% hits; AID 651635; further: nearly all actives have a fitted effect of over 40% in size
ATXN2 expr inh: inhibitors of ATXN2 expression | 360,000 compounds, 0.72% hits | HEK-293 ATXN2-luciferase reporter, luminescence, 24 h | Potency, µM (doses to about 57 µM), inactives show at the highest dose activity change, negative = inhibition, usual class: inhibitors; further: on the % scale 0 is the no-effect control and ±100 the full control effect; nearly all actives have a fitted effect of over 55% in size
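ATXN2-luciferase reporter cells (luciferase flanked by upstream and downstream ATXN2 gene portions) were treated 24 h at 37 °C with compounds at up to 57 uM. SteadyGlo luminescence gave expression; GF-AFC fluorescence gave viability.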
TGFb inhibitor: TGF-b pathway inhibition; AID 588855; 410,000 compounds, 1.2% hits; Potency, µM (doses to about 46.1 µM), without a hit: at the highest dose activity, negative = inhibition, usual class: inhibitors; HepG2 CAGA-GFP TGF-b/SMAD3 reporter, GFP fluorescence, 18 h; TGF-beta stimulated, 500 pg/mL final; further: on the % scale 0 is the no-effect control and ±100 the full control effect; nearly all actives have a fitted effect of over 65% in size
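Cell-based qHTS in HEPG2 carrying a CAGA-GFP Smad reporter; compounds added before 500 pg/mL final TGF-beta, 18 h incubation at 37 degrees C, GFP fluorescence quantified per cell by imaging cytometry.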
KB-3-1 tox: kills parental KB-3-1 adenocarcinoma cells; Potency, µM (top dose mostly 46.1 µM), usual class: cytotoxic; AID 1347075; 400,000 compounds, 1.4% hits; KB-3-1 viability, CellTiter-Glo ATP luminescence, 72 h; further: on the % scale 0 is the no-effect control and ±100 the full control effect; nearly all actives have a fitted effect of over 60% in size
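Multi-concentration cytotoxicity screen in KB-3-1 cells grown in DMEM lacking phenol red with 10% FBS. After 72 h at 37 °C with compound, ATP-dependent luminescence was recorded.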
HepG2 tox-1: kills HepG2 cells in TGF-b inhibitor counter-screen | HepG2 CAGA-GFP viability, ATP luminescence, 18 h | Potency, µM (top dose mostly 46.1 µM), inactives show at the highest dose activity change, negative = cytotoxicity, hits mostly cytotoxic | 410,000 compounds, 0.76% hits
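CellTiter-Glo luminescence gave cytotoxicity after 18 hours at 37 degrees C. The cells were HepG2 CAGA-GFP in 1% FBS DMEM, stimulated with 500 pg/mL TGF-beta after compound addition. %Activity was normalised to no-cell wells (complete cell-killing) and DMSO (no toxicity), and curves were fitted and classified.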
TGFb confirm: confirmation of TGF-b signaling inhibitors in HepG2 reporter cells; AID 720534; 1,600 compounds, 63% hits; Potency, µM (titrated, usually from 46.1 µM), for the others: at the top dose activity, negative = inhibition, most hits filed as inhibitors; HepG2 CAGA-GFP TGF-b reporter, GFP fluorescence, 18 h; cells stimulated with TGF-beta, 500 pg/mL; shares compounds with TGFb inhibitor; further: on the % scale 0 is the no-effect control and ±100 the full control effect; nearly all actives have a fitted effect of over 65% in size
HepG2 tox-2: counter-screen for TGF-b inhibitors: cytotoxicity in HepG2 cells. shares compounds with TGFb inhibitor. HepG2 CAGA-GFP viability, ATP luminescence, 18 h; cells stimulated with TGF-beta, 500 pg/mL. Potency, µM (highest dose often 46.1 µM), without a hit: top-dose activity, negative = cytotoxicity, actives largely listed as inhibitors. 1,600 compounds, 27% hits. AID 720535; further: on the % scale 0 is the no-effect control and ±100 the full control effect; nearly all actives have a fitted effect of over 70% in size
CCL64 TGFb inh: orthogonal confirmation of TGF-b inhibitors in CCL64 cells; shares compounds with TGFb inhibitor; CCL64 CAGA-GFP reporter, TGF-b stimulated, GFP fluorescence, 18 h; Potency, µM (doses to about 46.1 µM), for the others: top-dose activity, negative = inhibition, usual class: inhibitors; 1,600 compounds, 41% hits; AID 720536; further: nearly all actives have a fitted effect of over 65% in size
COP TGFb inh: blocks TGF-b signaling in HepG2 COP reporter | AID 720537 | Potency, µM (top dose mostly 46.1 µM), for the others: at the highest dose activity, negative = inhibition, usual class: inhibitors | 1,600 compounds, 3% hits | HepG2 COP-GFP TGF-b reporter, GFP fluorescence, 18 h; cells stimulated by added recombinant TGF-beta | shares compounds with TGFb inhibitor; further: nearly all actives have a fitted effect of over 70% in size
* hit, by the source's call; i = inactive; ? = inconclusive; / = not tested or not shown. This is a sample that favours compounds with a hit; in the whole collection about 5.9% have one here. The call rests on the fitted dose curve; in most records, active means well fitted curve in the direction sought with a large enough effect; inconclusive means small, poorly fitted or top-dose-only effect, or another doubt; inactive means no such curve, though single readings can be large; an effect the other way counts as inactive or inconclusive. Potency means the concentration at half of the fitted maximal effect.

SMILES | KB-V1 cytotox | ATXN viability | ATXN2 expr inh | TGFb inhibitor | KB-3-1 tox | HepG2 tox-1 | TGFb confirm | HepG2 tox-2 | CCL64 TGFb inh | COP TGFb inh
Cc1cc(C(C)(C)C)ccc1OCCCCN1CCCC1 | i | i | -14% | -26% | i | -29% | / | / | / | /
CCOC(=O)c1[nH]c2c(c1C)C(=O)CC(c1ccco1)C2 (stereo not drawn) | i | ? | -17% | ? | i | 4% | 7.3µM* | 9% | 2.1µM* | ?
CCOc1ccc2nc3cc(NCc4ccc(OC)cc4)ccc3c(N)c2c1 | i | i | / | 7.9µM* | ? | 10µM* | 3.3µM* | 7.3µM* | ? | 45%
COc1ccc(CNC(=O)C[C@H]2C[C@H](C(=O)N3CCCCC3)[C@@]3(C)c4[nH]c5cc(-c6ccco6)ccc5c4CCN3C2=O)cc1OC | ? | ? | ? | ? | i | -4% | / | / | / | /
COc1ccc(C(=O)Nc2ccc3oc(Cc4ccc(Cl)cc4)nc3c2)cc1OC | i | ? | ? | 16µM* | ? | -23% | ? | -18% | 13% | 0%
Cc1ccc(-n2cc(CNCCn3nc(C)cc3C)c(-c3ccc(F)cc3)n2)cc1 | i | ? | ? | ? | i | -65% | / | / | / | /
C/C(=N\NC(=O)c1ccccc1OCCOc1ccccc1)c1ccccc1F | ? | ? | -13% | 20µM* | i | -19% | ? | ? | ? | 57%
COc1ccccc1-n1cc([C@@H]2C[C@H]3CN(c4ccccc4)C(=O)[C@]34CCCN24)cn1 | 7.3µM* | ? | ? | 5µM* | i | 0% | 0.73µM* | ? | 5.2µM* | 27%
CCOC(=O)c1c(C)[nH]c(C(=O)N/N=C/c2ccc(Br)cc2)c1C | i | ? | -34% | 1.4µM* | ? | 0% | 0.92µM* | -9% | ? | -18%
Cc1cccc(-c2nc3c4ccccc4n(Cc4cccc(Cl)c4)c(=O)n3n2)c1 | / | / | / | 2% | / | -32% | / | / | / | /
CC(=O)N/C(=C/c1ccccc1)c1ccccc1 | i | i | 1% | -4% | i | 1% | / | / | / | /
O=C(/C=C/c1ccccc1)NC(NC(=S)Nc1cccc(O)c1)C(Cl)(Cl)Cl (stereo not drawn) | ? | i | -18% | ? | ? | -46% | / | / | / | /
Cc1ccc(S(=O)(=O)c2c(N)n(CCCO)c3nc4ccccc4nc23)cc1 | i | i | -7% | 11% | i | 4% | / | / | / | /
COc1ccccc1NC(=O)Cn1nnc(-c2ccccc2NC(=O)c2ccco2)n1 | ? | ? | -24% | 11% | i | -10% | / | / | / | /
CNc1c(Br)cc(/C=C2\C=C(C(O)c3cc(Br)c(NC)c(Br)c3)c3ccccc32)cc1Br (stereo not drawn) | i | / | / | -6% | i | -16% | / | / | / | /
